Measurements published in PubChem BioAssay (NCI).
About 83,000 compounds went through this panel and 20% of them were active in at least one assay; those are over-represented in the sample as a whole.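 Results are percent growth after 48 hours of single-concentration exposure. 100 means growth as in untreated cells, lower positive values show inhibition; negative values down to -100 show cell death.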 A number with no mark means an inactive call. Calls of active or inactive are those of the source. Rule for the calls: active = growth percent below 10; inactive = the rest.

Key:
Test in all cases: NCI-60 one-dose screen, 48 h (100 = growth as untreated, 0 = no growth, -100 = all killed)
Details in all cases: 10 µM unless noted
RPMI-8226 leukemia = tested on: RPMI-8226 leukemia
OVCAR-8 ovarian = tested on: OVCAR-8 ovarian
OVCAR-5 ovarian = tested on: OVCAR-5 ovarian
OVCAR-4 ovarian = tested on: OVCAR-4 ovarian
SK-OV-3 ovarian = tested on: SK-OV-3 ovarian
IGROV1 ovarian = tested on: IGROV1 ovarian
OVCAR-3 ovarian = tested on: OVCAR-3 ovarian
HS 578T breast = tested on: HS 578T breast
NCI/ADR-RES ovarian = tested on: NCI/ADR-RES ovarian
T-47D breast = tested on: T-47D breast
BT-549 breast = tested on: BT-549 breast
MDA-MB-435 melanoma = tested on: MDA-MB-435 melanoma
SW-620 colon = tested on: SW-620 colon
MCF7 breast = tested on: MCF7 breast
HCT-116 colon = tested on: HCT-116 colon
HCC-2998 colon = tested on: HCC-2998 colon
KM12 colon = tested on: KM12 colon

Structure (SMILES)	growth (RPMI-8226 leukemia)	growth (OVCAR-8 ovarian)	growth (OVCAR-5 ovarian)	growth (OVCAR-4 ovarian)	growth (SK-OV-3 ovarian)	growth (IGROV1 ovarian)	growth (OVCAR-3 ovarian)	growth (HS 578T breast)	growth (NCI/ADR-RES ovarian)	growth (T-47D breast)	growth (BT-549 breast)	growth (MDA-MB-435 melanoma)	growth (SW-620 colon)	growth (MCF7 breast)	growth (HCT-116 colon)	growth (HCC-2998 colon)	growth (KM12 colon)
O=C(Nc1cccc(-n2cc(-c3ccncc3)c(-c3ccc(Cl)c(O)c3)n2)c1)c1ccccc1	60.5%	50.9%	115%	40.7%	80.1%	88%	82.1%	48.4%	62.7%	73.9%	83.4%	56.2%	76.9%	62.6%	57.8%	76.8%	70.1%
Clc1ccc(-c2nc3ccccc3s2)cc1Cl	104%	98.9%	103%	81.3%	108%	75%	92.7%	104%	98.1%	61.3%	97.4%	121%	82.6%	67.8%	99%	93.9%	97.1%
CCOC(=O)c1cn2c3c(cc(C)cc3c1=O)C(=O)/C(=C/c1ccccc1)C2	110%	82.1%	90%	88.1%	82.3%	93.2%	96.7%	103%	93.9%	81.7%	84.3%	107%	101%	86.7%	86.4%	98.9%	102%
COc1cc(-c2nn(-c3cccc(NC(=O)Nc4cc(C(F)(F)F)cc(C(F)(F)F)c4)c3)cc2-c2ccncc2)ccc1Cl	-11.7% (active)	-12.7% (active)	16.3%	17.2%	-9.79% (active)	19.9%	-57.9% (active)	-25.8% (active)	1.11% (active)	4.45% (active)	-8.96% (active)	-58.3% (active)	–	1.74% (active)	-43.6% (active)	-10.8% (active)	-14.8% (active)
COc1ccc(-c2[nH]nc(N)c2-c2cc(OC)c3c(c2)OCO3)cc1	81.3%	77.2%	70%	89.3%	76.7%	73.9%	64.9%	40.4%	8.74% (active)	62%	59.2%	-12.8% (active)	20.5%	32.3%	30.9%	44.3%	27.8%
COc1ccc(NC(=O)c2cc(OC)c(OC)c(OC)c2)cc1O	51.8%	57.6%	83.4%	57.4%	29.1%	54.7%	-27.6% (active)	-10.2% (active)	13.2%	42.5%	45.5%	-15.1% (active)	28.1%	24%	33.4%	–	22.9%
COc1ccc(-c2cc3c(OC)c(OC)c(OC)cc3oc2=O)cc1	54.6%	67%	74%	81.3%	67.1%	61.6%	5.53% (active)	33.3%	4.06% (active)	42.2%	57.5%	-17.1% (active)	25.1%	26.2%	21.7%	–	21.9%
CN(C)c1oc(C2OC2c2ccccc2)nc1C#N (stereo unspecified)	98.3%	85.4%	89.6%	109%	79.2%	90.6%	105%	90.1%	100%	89.5%	95.6%	101%	94.3%	90.5%	90.2%	97.3%	103%
CN(C[C@H]1Cc2c(cccc2N2CCN(c3ncccn3)CC2)CN1)[C@H]1CCCc2cccnc21	27.1%	30%	52.8%	52.9%	39.5%	37.1%	34%	73.1%	9.46% (active)	26.1%	56.9%	40.7%	31.3%	15.6%	–	53.9%	43.5%
O=C(Nc1cccc(-n2cc(-c3ccncc3)c(-c3ccc(Cl)c(O)c3)n2)c1)Nc1ccc(Cl)c(Cl)c1	7.89% (active)	11.7%	56.4%	29.4%	18.7%	28.7%	-4.74% (active)	36.1%	20.9%	23%	34.4%	9.98% (active)	24.5%	5.74% (active)	11.1%	–	8.15% (active)
COc1ccc(-c2c(N)n[nH]c2-c2cc3c(c(OC)c2OC)OCO3)cc1	57.5%	104%	85.5%	99.1%	106%	96.4%	108%	83.3%	96.8%	106%	101%	106%	101%	101%	94.1%	106%	99.9%
CN(C)CC(C(=O)c1ccccc1)c1ccccc1 (stereo unspecified)	-34.4% (active)	9.37% (active)	59.3%	43.1%	88.4%	48.6%	-92.6% (active)	60.5%	17.1%	66.6%	23.3%	23.1%	-61.9% (active)	10.5%	-94.7% (active)	74.9%	10.8%
O=C(CSc1nc2ccccc2[nH]1)Nc1ccc(-c2nc3ccccc3s2)c(Cl)c1	28.9%	-9.6% (active)	20.4%	-39.8% (active)	12.4%	-52.3% (active)	-17.2% (active)	65.2%	9.5% (active)	-12.7% (active)	47.4%	13.2%	–	6.26% (active)	–	95.3%	–
O=C(O)c1nc(-c2ccccc2)oc1N1CCOCC1	107%	98.4%	93.2%	108%	92.7%	98.2%	105%	86.3%	96.6%	82.9%	97.5%	97.5%	96%	–	94.6%	105%	88.9%
COc1cc(-c2nc(-c3nc4ccc(Cl)cc4[nH]3)cc3c2[nH]c2ccccc23)cc(OC)c1OC	45.2%	48.4%	93.3%	59.9%	103%	52.6%	82.8%	77.3%	55.6%	54.2%	70.8%	75.5%	96.2%	47.9%	58.7%	68.7%	71%
Cc1cc(C)n(-c2nnc3n2N=C(c2ccc(-c4ccccc4)cc2)CS3)n1	37.2%	52.5%	83.8%	–	56.8%	69.6%	15.6%	49.2%	35%	48.7%	48.7%	-7.2% (active)	36.7%	28%	41.8%	76.8%	53%
COc1ccc(C2C=C(c3ccc(N)cc3)N=C3SC=CN32)cc1OC (stereo unspecified)	–	98.7%	108%	102%	115%	–	107%	127%	106%	102%	108%	106%	112%	98.6%	107%	–	99.5%
